“And” between values parts separate entries of the source, which are not always exact repeats. Identical values can stand only once. In all, about 5,500 compounds went through this assay and about 2,000 (36%) were called active. About 18% were inconclusive and are not listed. Cut-off read from the data, not from the text of the source: active = normalized growth mostly below about 0.91 (no sharp cut-off); inconclusive = no clear call, values can overlap the other calls; inactive = mostly above about 0.92. The list shows a part of the results.
Test: chemical genetic growth profiling, strain panel (AID 1159580);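 note: tested at 20 µM; growth read once vehicle control cultures reached saturation at 30 °C; 1 = growth at the plate median or of vehicle wells; lower values mean less growth of the strain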
Conditions: S. cerevisiae deletion strains, growth OD

Measured: normalized growth

Nc1ncnc2c1ncn2[C@@H]1O[C@H](CO)[C@@H](O)[C@@H]1O
inactive: locus YAL013W, strain DEP1, active compounds read low 1.01 | locus YAL021C, strain ccr4, active compounds read low 1 | locus YAL026C, strain drs2, active compounds read low 1.01 | locus YAL030W, strain snc1, active compounds read low 1.01 | locus YBL061C, strain skt5, active compounds read low 1.01 | locus YBR009C, strain hhf1, active compounds read low 1.01 | locus YBR021W, strain FUR4, active compounds read low 1 | locus YBR023C, strain chs3, active compounds read low 1.01 | locus YBR171W, strain sec66, active compounds read low 1.02 | locus YBR229C, strain ROT2, active compounds read low 1.01 | locus YBR231C, strain swc5, active compounds read low 0.997 | locus YBR279W, strain paf1, active compounds read low 1.01 | locus YCL011C, strain gbp2, active compounds read low 1.01 | locus YCL016C, strain dcc1, active compounds read low 1 | locus YCL029C, strain bik1, active compounds read low 1.05 | locus YCL061C, strain MRC1, active compounds read low 1.01 | locus YCL069W, strain vba3, active compounds read low 1.02 | locus YCR088W, strain abp1, active compounds read low 1.01 | locus YDL005C, strain med2, active compounds read low 1.02 | locus YDL035C, strain GPR1, active compounds read low 1.01 | locus YDL040C, strain nat1, active compounds read low 1.01 | locus YDL074C, strain BRE1, active compounds read low 1.01 | locus YDL101C, strain DUN1, active compounds read low 1.01 | locus YDL134C, strain PPH21, active compounds read low 1.01 | locus YDL185W, strain tfp1, active compounds read low 1.02 | locus YDL192W, strain arf1, active compounds read low 1.03 | locus YDR001C, strain nth1, active compounds read low 1.01 | locus YDR069C, strain doa4, active compounds read low 1.01 | locus YDR101C, strain arx1, active compounds read low 1.03 | locus YDR137W, strain rgp1, active compounds read low 1.03 | locus YDR150W, strain NUM1, active compounds read low 1.01 | locus YDR159W, strain sac3, active compounds read low 1.01 | locus YDR162C, strain NBP2, active compounds read low 1.01 | locus YDR195W, strain ref2 1.02 | locus YDR297W, strain sur2, active compounds read low 1.01 | locus YDR318W, strain mcm21, active compounds read low 1.04 | locus YDR334W, strain swr1, active compounds read low 1.01 | locus YDR335W, strain msn5, active compounds read low 1 | locus YDR388W, active compounds read low 1.02 | locus YDR392W, strain spt3, active compounds read low 0.986 | locus YDR502C, strain sam2, active compounds read low 1.03 | locus YEL003W, strain gim4, active compounds read low 1.02 | locus YEL037C, strain rad23, active compounds read low 1.01 | locus YEL061C, strain CIN8 (second series), active compounds read low 1.02 | locus YEL061C, strain CIN8, active compounds read low 1.01 | locus YER015W, strain faa2, active compounds read low 1.01 | locus YER016W, strain bim1, active compounds read low 1.01 | locus YER110C, active compounds read low 1.04 | locus YER111C, strain swi4, active compounds read low 1.01 | locus YER155C, strain BEM2 (second series), active compounds read low 1.02 | locus YER155C, strain BEM2, active compounds read low 1 | locus YER167W, strain BCK2, active compounds read low 1.01 | locus YFR010W, strain ubp6, active compounds read low 1.02 | locus YGL078C, strain dbp3, active compounds read low 1.02 | locus YGL086W, strain mad1, active compounds read low 1.01 | locus YGL167C, strain pmr1, active compounds read low 1.02 | locus YGL173C, strain kem1, active compounds read low 1.01 | locus YGL227W, strain vid30, active compounds read low 1.01 | locus YGL240W, strain doc1, active compounds read low 1.02 | locus YGL248W, strain PDE1, active compounds read low 1.01 | locus YGL253W, strain hxk2, active compounds read low 1.02 | locus YGR078C, strain PAC10, active compounds read low 1.01 | locus YGR135W, strain pre9, active compounds read low 1.03 | locus YGR229C, strain SMI1, active compounds read low 1.01 | locus YGR252W, strain gcn5, active compounds read low 1.06 | locus YHR013C, strain ard1, active compounds read low 1.03 | locus YHR027C, strain rpn1, active compounds read low 1.01 | locus YHR030C, strain SLT2, active compounds read low 1.01 and 0.991 | locus YHR079C, strain IRE1 (second series), active compounds read low 1.02 | locus YHR079C, strain IRE1, active compounds read low 0.995 | locus YHR094C, strain hxt1, active compounds read low 1.02 | locus YHR129C, strain ARP1, active compounds read low 1 | locus YHR142W, strain chs7, active compounds read low 1.03 | locus YHR200W, strain rpn10, active compounds read low 1.03 | locus YIL066C, strain RNR3, active compounds read low 1.01 | locus YIL073C, strain SPO22, active compounds read low 1.08 | locus YIL125W, strain kgd1, active compounds read low 1.02 | locus YIR030C, strain dcg1, active compounds read low 1.03 | locus YJL092W, strain hpr5, active compounds read low 1.01 | locus YJL095W, strain BCK1 (second series), active compounds read low 1.01 | locus YJL095W, strain BCK1, active compounds read low 1.03 and 0.999 | locus YJL115W, strain asf1, active compounds read low 1.01 | locus YJL129C, strain trk1, active compounds read low 1.01 | locus YJL134W, strain LCB3, active compounds read low 1.01 | locus YJL154C, strain vps35, active compounds read low 1.02 | locus YJL164C, strain tpk1, active compounds read low 1.03 | locus YJL166W, strain qcr8, active compounds read low 1.01 | locus YJL168C, strain set2, active compounds read low 1.03 | locus YJL187C, strain SWE1 (second series), active compounds read low 1.02 | locus YJL187C, strain SWE1, active compounds read low 1.01 | locus YJR043C, strain POL32, active compounds read low 1.02 | locus YJR066W, strain TOR1, active compounds read low 0.943
